In assay [1] the test system is turtle Estrogen Receptor (ESR1), gene 101933533. Briefly: ATG_trERa_XSP1: Attagene TRANS-FACTORIAL Multi-Species (XSP1) HepG2 Assay for turtle Estrogen Receptor (ESR1) (AID 2283781). Summed up: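 HepG2 cells transiently transfected with GAL4-UAS reporter units and chimeric NR-Gal4 constructs, dosed for 24 h with 3 nM 6-alpha-fluorotestosterone present. Reporter mRNA was quantified by RT-PCR, fluorescent labelling and capillary electrophoresis, with gain of signal fitted relative to DMSO.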

Assay [2] can be described thus: ATG_M_06_XSP1: Attagene TRANS-FACTORIAL Multi-Species (XSP1) HepG2 Assay for M06 Transcription Factor (Internal Marker) (AID 2283790). In short, it runs like this:
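Transfected HepG2 multi-reporter system treated 24 h in the presence of 3 nM 6-alpha-fluorotestosterone. The M06 internal marker transcript was quantified by RT-PCR with capillary electrophoresis as a background control, and gain of signal was scored versus DMSO.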

Assay [3] is described as follows: ATG_M_61_XSP1: Attagene TRANS-FACTORIAL Multi-Species (XSP1) HepG2 Assay for M61 Transcription Factor (Internal Marker) (AID 2283797). Summed up: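 HepG2 cells transiently transfected with multiplexed GAL4-driven reporter units, dosed 24 h with 3 nM 6-alpha-fluorotestosterone present. Reporter mRNA quantified by RT-PCR, 6-FAM labelling, HpaI digestion and capillary electrophoresis; internal-marker background control, gain of signal versus DMSO.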

Assay [4] deals with Peroxisome proliferator-activated receptor gamma (Homo sapiens) (UniProt P37231). Briefly: ATG_hPPARg_XSP1: Attagene TRANS-FACTORIAL Multi-Species (XSP1) HepG2 Assay for human Peroxisome Proliferator-activated Receptor gamma (PPARg) (AID 2283800). The protocol: ATG_XSP1_multi-species_TRANS is a cell-based, multiplexed assay created by modifying the existing Attagene TRANS-FACTORIAL system to include a panel of nuclear receptors from some or all the following species: human (Homo sapiens), mouse (Mus musculus), frog (Xenopus laevis), zebrafish (Danio rerio), chicken (Gallus gallus), and turtle (Chrysemys picta). The ECOTOX-FACTORIAL format uses HepG2, a human liver cell line, with measurements taken at 24 hours after chemical dosing in a 24-well plate. Xsp1 included 3 nM 6-alpha-fluorotestosterone to partially stimulate the androgen receptor.ATG_hPPARg_XSP1 is one of 29 assay components measured or calculated from the ATG_XSP1_multi-species_TRANS assay. It is designed to make measurements of mRNA induction, a form of inducible reporter, as detected with fluorescence intensity signals by Reverse transcription polymerase chain reaction (RT-PCR) and Capillary electrophoresis technology.The assay endpoint ATG_hPPARg_XSP1 was analyzed in the positive analysis fitting direction relative to DMSO as the negative control and baseline of activity. […] Furthermore, this assay endpoint can be referred to as a primary readout, because this assay has produced multiple assay endpoints where this one serves a reporter gene function. […]
Peroxisome proliferator-activated receptor gamma (Homo sapiens), sequence (P37231 whole entry, looked up): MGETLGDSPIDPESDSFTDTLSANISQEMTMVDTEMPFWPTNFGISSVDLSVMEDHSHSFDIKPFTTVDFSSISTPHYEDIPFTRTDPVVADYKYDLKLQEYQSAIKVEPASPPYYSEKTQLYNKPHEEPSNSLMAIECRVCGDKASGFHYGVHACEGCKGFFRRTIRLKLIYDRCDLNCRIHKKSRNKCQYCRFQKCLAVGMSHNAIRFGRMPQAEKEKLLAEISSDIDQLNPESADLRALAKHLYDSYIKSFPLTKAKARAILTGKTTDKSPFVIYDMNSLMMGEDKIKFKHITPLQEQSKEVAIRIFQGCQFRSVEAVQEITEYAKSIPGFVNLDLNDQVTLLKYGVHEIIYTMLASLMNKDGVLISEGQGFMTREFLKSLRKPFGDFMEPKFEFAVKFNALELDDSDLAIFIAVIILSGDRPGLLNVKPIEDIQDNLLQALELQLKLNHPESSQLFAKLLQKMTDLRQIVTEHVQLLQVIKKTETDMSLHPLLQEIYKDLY

The test system of assay [5] is zebrafish Peroxisome Proliferator-activated Receptor gamma (PPARg), gene 557037. Briefly: ATG_zfPPARg_XSP1: Attagene TRANS-FACTORIAL Multi-Species (XSP1) HepG2 Assay for zebrafish Peroxisome Proliferator-activated Receptor gamma (PPARg) (AID 2283801). In short, it runs like this: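 HepG2 cells transiently transfected with GAL4-UAS reporter units including a zebrafish PPARg–GAL4 chimera, dosed 24 h with 3 nM 6-alpha-fluorotestosterone present. Reporter mRNA quantified by RT-PCR, FAM labelling, HpaI digestion and capillary electrophoresis; induction versus DMSO.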

Assay [6] deals with Nuclear receptor subfamily 1 group I member 2 (Mus musculus) (UniProt O54915). Put plainly: ATG_mPXR_XSP1: Attagene TRANS-FACTORIAL Multi-Species (XSP1) HepG2 Assay for mouse Pregnane X Receptor (PXR) (AID 2283803). Summed up:
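Transiently transfected HepG2 cells expressing a receptor-Gal4 chimera drive a GAL4-UAS reporter; 3 nM 6-alpha-fluorotestosterone included. Reporter mRNA read 24 h post-dose by RT-PCR and capillary electrophoresis; gain of signal relative to DMSO.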

Records with an inconclusive call do not appear. Calls of active or inactive are those of the source. Rule for the calls: active = hit-call score of the fitted dose curve at least 0.9, where 1 is the maximum; inconclusive = response in the unintended direction; inactive = score below 0.9.

For orientation: AC50 means the midpoint of the concentration-response curve, whichever way the signal moves.

Nuclear receptor subfamily 1 group I member 2 (Mus musculus), sequence (O54915 whole entry, looked up, the tested form may be a part): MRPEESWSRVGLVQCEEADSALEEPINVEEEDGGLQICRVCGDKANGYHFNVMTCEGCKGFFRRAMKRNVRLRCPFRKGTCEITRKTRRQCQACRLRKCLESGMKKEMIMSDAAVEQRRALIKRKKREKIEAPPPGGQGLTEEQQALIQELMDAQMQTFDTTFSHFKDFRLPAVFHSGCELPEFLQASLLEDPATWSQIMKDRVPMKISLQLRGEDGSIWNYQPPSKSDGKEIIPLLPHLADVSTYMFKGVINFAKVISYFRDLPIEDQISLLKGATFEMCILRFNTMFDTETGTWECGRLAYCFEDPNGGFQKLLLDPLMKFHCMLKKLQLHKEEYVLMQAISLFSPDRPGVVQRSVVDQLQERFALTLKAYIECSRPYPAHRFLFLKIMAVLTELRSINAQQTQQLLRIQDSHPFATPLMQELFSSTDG

On to `C#C[C@]1(O)CC[C@H]2[C@@H]3CCc4cc(O)ccc4[C@H]3CC[C@@]21C`, for which the AC50 in assay [1] is 0.0403 nM (active). The result in assay [2], in assay [3] and in assay [4] was inactive.

`CC/C(=C(\c1ccccc1)c1ccc(OCCN(C)C)cc1)c1ccccc1`: the compound was classed as inactive in assay [2], in assay [3], in assay [4], in assay [5] and in assay [6].

The record behind these values is PubChem BioAssay (EPA / NIEHS).
